The target in assay [1] is T1, Inhibitor of nuclear factor kappa-B kinase subunit epsilon (Homo sapiens) (UniProt Q14164).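 Note: reported values are averaged percent inhibition figures against human IKKε.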
T1 sequence (whole entry): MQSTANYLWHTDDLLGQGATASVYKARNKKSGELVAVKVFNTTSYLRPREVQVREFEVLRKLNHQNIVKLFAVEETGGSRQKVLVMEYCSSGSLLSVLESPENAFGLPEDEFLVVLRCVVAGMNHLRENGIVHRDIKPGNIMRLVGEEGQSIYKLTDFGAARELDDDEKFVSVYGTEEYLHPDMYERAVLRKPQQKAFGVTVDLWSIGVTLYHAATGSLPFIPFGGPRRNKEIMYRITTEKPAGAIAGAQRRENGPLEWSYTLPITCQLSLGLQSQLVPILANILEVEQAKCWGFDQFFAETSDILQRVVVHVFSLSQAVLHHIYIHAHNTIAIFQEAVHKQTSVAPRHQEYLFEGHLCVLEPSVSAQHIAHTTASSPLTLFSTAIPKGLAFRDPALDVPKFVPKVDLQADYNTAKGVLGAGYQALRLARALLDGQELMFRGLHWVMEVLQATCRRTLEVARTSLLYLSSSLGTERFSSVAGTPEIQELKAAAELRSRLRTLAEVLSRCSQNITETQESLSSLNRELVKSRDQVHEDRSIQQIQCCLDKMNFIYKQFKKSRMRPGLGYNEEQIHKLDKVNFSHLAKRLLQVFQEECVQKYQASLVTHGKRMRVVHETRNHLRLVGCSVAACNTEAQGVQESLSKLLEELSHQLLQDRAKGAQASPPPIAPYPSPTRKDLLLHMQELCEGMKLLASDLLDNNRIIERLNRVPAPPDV
The settings on record: at 1 µM.

Assay [2] addresses T2, Serine/threonine-protein kinase Nek1 (Homo sapiens) (UniProt Q96PY6).
T2 sequence (whole entry): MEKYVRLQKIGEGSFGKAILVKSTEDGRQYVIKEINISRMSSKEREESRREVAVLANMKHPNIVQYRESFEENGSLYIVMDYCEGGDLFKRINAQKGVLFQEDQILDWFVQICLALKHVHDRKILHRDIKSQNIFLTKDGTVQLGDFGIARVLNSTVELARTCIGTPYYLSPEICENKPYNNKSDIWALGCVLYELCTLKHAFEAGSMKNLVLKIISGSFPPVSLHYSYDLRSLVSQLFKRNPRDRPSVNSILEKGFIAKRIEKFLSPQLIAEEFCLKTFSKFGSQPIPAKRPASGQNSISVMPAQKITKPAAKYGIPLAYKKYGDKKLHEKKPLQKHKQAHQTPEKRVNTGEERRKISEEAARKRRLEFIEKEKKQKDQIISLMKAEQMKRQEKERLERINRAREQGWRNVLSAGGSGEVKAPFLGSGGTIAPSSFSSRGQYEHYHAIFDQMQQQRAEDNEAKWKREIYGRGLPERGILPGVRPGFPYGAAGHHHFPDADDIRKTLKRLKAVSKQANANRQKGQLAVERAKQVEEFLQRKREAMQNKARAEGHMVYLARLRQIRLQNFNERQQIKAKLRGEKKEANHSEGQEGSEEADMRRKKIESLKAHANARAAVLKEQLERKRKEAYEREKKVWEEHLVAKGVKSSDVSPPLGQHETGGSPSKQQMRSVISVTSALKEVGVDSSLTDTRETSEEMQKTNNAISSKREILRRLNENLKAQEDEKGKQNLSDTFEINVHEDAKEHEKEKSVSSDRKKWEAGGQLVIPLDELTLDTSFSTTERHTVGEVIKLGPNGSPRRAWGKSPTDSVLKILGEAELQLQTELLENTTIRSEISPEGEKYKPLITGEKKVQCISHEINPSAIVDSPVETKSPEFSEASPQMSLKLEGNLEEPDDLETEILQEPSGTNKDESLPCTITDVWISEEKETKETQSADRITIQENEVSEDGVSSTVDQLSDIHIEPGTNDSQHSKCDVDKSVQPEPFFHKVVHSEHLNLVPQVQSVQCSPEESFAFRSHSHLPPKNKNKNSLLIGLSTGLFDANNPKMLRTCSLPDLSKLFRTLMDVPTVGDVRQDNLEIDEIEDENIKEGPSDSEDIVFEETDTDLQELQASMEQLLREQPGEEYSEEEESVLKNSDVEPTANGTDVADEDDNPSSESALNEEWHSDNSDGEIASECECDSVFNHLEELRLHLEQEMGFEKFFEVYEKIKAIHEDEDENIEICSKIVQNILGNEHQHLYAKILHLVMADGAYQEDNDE
The settings on record: at 0.1 µM.

For assay [3], the target named is T2, Serine/threonine-protein kinase Nek1 (Homo sapiens). The settings on record: at 1 µM.
The target in assay [4] is T3, Serine/threonine-protein kinase Nek2 (Homo sapiens) (UniProt P51955).
T3 sequence (whole entry): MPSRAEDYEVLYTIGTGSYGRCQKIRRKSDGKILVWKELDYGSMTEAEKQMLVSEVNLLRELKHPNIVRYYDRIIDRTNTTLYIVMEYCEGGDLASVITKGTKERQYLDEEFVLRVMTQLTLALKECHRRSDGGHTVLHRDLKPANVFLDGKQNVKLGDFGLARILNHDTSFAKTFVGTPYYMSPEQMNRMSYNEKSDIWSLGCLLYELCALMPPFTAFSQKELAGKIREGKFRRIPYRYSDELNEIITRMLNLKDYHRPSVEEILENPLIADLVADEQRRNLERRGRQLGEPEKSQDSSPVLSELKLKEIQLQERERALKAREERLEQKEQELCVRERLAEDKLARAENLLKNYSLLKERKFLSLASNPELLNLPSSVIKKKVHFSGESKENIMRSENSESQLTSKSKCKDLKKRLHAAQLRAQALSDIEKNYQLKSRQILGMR
The settings on record: at 0.1 µM.

For assay [5], the target named is T3, Serine/threonine-protein kinase Nek2 (Homo sapiens). The settings on record: at 1 µM.
Assay [6] has as its target Serine/threonine-protein kinase Nek6 (Homo sapiens) (UniProt Q9HC98). The settings on record: at 0.1 µM.
Assay [7] has the same target. The settings on record: at 1 µM.
Assay [8] has as its target Serine/threonine-protein kinase Nek7 (Homo sapiens) (UniProt Q8TDX7). The settings on record: at 0.1 µM.
For assay [9] the target is unchanged. The settings on record: at 1 µM.
In assay [10] the target is T4, Serine/threonine-protein kinase Nek9 (Homo sapiens) (UniProt Q8TD19).
T4 sequence (whole entry): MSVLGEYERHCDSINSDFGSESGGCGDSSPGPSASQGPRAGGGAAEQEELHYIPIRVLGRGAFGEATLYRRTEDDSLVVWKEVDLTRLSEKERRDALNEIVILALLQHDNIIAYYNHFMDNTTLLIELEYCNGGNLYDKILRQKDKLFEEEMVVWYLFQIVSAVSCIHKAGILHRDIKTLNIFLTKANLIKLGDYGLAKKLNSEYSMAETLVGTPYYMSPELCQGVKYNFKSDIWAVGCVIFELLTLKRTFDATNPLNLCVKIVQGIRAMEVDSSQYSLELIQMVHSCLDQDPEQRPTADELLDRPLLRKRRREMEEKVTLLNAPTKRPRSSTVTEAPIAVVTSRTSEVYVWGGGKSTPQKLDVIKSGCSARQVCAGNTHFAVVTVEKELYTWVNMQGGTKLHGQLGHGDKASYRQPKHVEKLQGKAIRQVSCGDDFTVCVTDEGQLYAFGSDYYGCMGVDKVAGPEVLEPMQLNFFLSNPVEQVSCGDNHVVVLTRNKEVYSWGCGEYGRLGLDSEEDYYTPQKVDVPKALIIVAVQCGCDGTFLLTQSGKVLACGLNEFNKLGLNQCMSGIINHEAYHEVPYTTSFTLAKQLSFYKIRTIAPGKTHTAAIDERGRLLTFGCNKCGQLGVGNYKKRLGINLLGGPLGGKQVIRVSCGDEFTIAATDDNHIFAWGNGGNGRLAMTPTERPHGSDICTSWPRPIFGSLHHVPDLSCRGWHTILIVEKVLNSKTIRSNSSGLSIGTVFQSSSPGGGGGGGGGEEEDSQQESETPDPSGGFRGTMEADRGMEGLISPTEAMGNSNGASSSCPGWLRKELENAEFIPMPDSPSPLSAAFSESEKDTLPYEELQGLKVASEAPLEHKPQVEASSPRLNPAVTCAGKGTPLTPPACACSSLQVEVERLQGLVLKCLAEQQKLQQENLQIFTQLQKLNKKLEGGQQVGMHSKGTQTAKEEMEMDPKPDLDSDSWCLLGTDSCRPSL
The settings on record: at 0.1 µM.

Assay [11] addresses T4, Serine/threonine-protein kinase Nek9 (Homo sapiens). The settings on record: at 1 µM.
The target in assay [12] is Serine/threonine-protein kinase PLK1 (Homo sapiens) (UniProt P53350). The settings on record: at 0.1 µM.
Assay [13] has the same target. The settings on record: at 1 µM.
Assay [14] addresses T5, Dual specificity protein kinase TTK (Homo sapiens) (UniProt P33981).
T5 sequence (whole entry): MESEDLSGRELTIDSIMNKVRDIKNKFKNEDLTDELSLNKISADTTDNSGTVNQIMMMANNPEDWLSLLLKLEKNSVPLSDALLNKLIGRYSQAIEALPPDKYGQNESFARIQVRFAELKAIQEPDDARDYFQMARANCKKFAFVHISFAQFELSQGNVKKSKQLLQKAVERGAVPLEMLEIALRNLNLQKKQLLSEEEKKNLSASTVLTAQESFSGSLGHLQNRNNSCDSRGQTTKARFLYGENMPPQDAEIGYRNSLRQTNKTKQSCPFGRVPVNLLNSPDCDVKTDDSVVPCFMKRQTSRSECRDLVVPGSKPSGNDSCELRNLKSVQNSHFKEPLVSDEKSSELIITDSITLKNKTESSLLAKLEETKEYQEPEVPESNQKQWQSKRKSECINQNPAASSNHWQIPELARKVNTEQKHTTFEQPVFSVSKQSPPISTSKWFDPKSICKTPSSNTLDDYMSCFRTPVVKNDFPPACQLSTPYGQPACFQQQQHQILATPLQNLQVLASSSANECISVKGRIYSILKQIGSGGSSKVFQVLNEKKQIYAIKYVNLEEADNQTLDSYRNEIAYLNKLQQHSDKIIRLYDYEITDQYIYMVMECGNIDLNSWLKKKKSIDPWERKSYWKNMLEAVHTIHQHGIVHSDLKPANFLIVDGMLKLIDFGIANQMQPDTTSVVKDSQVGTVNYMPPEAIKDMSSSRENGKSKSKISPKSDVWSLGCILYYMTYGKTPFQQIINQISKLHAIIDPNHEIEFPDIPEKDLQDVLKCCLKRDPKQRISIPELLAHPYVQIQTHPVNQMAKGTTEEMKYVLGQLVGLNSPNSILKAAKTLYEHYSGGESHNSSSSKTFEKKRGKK
The settings on record: at 0.1 µM.

For assay [15], the system named is T6, Receptor-type tyrosine-protein kinase FLT3 (Homo sapiens), P36888 [D835Y].
T6 sequence (whole entry): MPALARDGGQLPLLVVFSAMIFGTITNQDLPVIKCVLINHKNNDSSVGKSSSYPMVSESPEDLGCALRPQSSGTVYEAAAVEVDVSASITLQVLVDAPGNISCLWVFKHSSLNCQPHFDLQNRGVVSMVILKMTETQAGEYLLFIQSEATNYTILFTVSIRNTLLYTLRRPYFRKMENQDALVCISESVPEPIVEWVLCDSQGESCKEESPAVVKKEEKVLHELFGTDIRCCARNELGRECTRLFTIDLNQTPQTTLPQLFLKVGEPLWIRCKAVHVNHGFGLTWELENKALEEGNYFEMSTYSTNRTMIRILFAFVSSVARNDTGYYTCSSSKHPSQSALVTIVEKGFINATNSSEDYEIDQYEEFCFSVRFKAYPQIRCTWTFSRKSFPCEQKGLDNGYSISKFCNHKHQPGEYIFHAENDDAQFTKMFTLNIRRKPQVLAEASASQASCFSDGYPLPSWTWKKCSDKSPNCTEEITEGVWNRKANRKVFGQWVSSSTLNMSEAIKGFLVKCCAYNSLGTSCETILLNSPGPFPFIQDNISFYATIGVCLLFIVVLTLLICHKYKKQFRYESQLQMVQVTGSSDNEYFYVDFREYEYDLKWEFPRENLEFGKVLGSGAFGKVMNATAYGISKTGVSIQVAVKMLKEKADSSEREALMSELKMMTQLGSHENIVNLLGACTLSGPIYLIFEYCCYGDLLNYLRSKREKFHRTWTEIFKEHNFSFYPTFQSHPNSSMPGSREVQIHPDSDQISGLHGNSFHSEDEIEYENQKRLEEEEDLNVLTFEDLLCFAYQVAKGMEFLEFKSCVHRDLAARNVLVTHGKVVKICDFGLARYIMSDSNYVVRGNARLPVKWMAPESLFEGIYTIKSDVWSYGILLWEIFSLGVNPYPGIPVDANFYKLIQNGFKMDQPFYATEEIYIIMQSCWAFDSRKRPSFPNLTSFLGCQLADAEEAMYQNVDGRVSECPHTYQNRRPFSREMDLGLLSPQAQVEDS
The settings on record: at 1 µM.

Assay [16] concerns the target Vascular endothelial growth factor receptor 3 (Homo sapiens) (UniProt P35916). The settings on record: at 0.1 µM.
Assay [17] has the same target. The settings on record: at 1 µM.
Assay [18] has as its target Macrophage colony-stimulating factor 1 receptor (Homo sapiens) (UniProt P07333). The settings on record: at 0.1 µM.
The target is the same in assay [19]. The settings on record: at 1 µM.
Assay [20] deals with Tyrosine-protein kinase Fyn (Homo sapiens) (UniProt P06241). The settings on record: at 0.1 µM.

The values below come from ChEMBL document CHEMBL1961873, “Compounds: GSK PKIS; Assays: Nanosyn kinase panel” (2012).

The structures appear in SMILES notation.

A word on the inhibition: it is the relative decrease from the control value, in per cent.

Chain of Macrophage colony-stimulating factor 1 receptor (Homo sapiens) (P07333 whole entry): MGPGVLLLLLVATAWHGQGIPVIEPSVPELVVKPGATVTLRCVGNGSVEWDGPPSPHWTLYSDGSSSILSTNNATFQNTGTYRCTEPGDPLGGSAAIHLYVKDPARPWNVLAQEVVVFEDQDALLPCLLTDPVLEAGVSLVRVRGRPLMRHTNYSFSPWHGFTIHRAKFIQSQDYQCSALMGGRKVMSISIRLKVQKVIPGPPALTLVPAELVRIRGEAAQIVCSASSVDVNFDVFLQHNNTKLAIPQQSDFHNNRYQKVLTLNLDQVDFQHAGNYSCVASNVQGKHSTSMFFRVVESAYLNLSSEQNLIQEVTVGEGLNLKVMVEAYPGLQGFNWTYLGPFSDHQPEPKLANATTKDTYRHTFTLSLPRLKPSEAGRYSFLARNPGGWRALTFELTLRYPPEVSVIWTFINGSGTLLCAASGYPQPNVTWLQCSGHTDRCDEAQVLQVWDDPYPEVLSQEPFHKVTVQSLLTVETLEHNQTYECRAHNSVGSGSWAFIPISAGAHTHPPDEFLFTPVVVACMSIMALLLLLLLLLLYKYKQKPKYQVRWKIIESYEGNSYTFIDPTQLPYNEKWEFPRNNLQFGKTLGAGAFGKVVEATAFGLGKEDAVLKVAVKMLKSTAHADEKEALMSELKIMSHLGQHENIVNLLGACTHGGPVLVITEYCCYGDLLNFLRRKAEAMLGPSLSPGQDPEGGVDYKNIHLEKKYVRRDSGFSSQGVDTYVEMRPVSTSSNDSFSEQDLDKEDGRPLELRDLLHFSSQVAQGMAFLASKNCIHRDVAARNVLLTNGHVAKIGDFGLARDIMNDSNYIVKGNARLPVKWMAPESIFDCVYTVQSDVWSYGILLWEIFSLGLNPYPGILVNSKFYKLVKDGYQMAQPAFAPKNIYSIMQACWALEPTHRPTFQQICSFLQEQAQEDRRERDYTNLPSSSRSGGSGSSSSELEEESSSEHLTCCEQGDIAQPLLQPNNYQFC
Chain of Serine/threonine-protein kinase Nek6 (Homo sapiens) (Q9HC98 whole entry): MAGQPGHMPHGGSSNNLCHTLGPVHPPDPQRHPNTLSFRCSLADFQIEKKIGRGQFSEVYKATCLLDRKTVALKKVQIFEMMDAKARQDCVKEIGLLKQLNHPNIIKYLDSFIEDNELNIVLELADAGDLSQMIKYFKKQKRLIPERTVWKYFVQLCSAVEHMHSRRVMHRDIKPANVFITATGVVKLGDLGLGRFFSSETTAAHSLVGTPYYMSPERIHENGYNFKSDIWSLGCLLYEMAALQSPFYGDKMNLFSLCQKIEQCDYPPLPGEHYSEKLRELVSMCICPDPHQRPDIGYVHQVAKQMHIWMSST
Chain of Serine/threonine-protein kinase Nek7 (Homo sapiens) (Q8TDX7 whole entry, looked up): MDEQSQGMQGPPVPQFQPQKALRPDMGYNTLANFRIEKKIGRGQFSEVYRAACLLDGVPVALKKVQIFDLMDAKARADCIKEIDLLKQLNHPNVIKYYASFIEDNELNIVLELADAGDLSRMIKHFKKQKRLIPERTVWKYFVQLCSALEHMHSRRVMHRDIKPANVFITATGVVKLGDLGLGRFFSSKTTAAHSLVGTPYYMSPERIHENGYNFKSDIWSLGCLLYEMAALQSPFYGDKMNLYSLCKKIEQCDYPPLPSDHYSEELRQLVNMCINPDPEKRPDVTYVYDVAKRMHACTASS
Chain of Serine/threonine-protein kinase PLK1 (Homo sapiens) (P53350 whole entry): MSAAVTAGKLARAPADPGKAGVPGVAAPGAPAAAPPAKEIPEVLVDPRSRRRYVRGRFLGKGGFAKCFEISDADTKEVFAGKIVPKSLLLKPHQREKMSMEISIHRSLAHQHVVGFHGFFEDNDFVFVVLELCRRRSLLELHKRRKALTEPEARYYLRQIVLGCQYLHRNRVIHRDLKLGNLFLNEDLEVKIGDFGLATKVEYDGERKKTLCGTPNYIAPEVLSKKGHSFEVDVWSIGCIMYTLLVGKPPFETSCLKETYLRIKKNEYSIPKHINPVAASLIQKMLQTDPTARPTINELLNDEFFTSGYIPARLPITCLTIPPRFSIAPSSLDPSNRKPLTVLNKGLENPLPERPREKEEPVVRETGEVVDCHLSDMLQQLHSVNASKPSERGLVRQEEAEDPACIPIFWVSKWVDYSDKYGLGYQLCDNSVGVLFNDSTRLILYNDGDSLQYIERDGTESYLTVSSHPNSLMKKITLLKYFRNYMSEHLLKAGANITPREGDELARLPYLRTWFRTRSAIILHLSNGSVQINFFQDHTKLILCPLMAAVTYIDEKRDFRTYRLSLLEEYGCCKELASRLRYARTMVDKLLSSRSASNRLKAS
Chain of Vascular endothelial growth factor receptor 3 (Homo sapiens) (P35916 whole entry): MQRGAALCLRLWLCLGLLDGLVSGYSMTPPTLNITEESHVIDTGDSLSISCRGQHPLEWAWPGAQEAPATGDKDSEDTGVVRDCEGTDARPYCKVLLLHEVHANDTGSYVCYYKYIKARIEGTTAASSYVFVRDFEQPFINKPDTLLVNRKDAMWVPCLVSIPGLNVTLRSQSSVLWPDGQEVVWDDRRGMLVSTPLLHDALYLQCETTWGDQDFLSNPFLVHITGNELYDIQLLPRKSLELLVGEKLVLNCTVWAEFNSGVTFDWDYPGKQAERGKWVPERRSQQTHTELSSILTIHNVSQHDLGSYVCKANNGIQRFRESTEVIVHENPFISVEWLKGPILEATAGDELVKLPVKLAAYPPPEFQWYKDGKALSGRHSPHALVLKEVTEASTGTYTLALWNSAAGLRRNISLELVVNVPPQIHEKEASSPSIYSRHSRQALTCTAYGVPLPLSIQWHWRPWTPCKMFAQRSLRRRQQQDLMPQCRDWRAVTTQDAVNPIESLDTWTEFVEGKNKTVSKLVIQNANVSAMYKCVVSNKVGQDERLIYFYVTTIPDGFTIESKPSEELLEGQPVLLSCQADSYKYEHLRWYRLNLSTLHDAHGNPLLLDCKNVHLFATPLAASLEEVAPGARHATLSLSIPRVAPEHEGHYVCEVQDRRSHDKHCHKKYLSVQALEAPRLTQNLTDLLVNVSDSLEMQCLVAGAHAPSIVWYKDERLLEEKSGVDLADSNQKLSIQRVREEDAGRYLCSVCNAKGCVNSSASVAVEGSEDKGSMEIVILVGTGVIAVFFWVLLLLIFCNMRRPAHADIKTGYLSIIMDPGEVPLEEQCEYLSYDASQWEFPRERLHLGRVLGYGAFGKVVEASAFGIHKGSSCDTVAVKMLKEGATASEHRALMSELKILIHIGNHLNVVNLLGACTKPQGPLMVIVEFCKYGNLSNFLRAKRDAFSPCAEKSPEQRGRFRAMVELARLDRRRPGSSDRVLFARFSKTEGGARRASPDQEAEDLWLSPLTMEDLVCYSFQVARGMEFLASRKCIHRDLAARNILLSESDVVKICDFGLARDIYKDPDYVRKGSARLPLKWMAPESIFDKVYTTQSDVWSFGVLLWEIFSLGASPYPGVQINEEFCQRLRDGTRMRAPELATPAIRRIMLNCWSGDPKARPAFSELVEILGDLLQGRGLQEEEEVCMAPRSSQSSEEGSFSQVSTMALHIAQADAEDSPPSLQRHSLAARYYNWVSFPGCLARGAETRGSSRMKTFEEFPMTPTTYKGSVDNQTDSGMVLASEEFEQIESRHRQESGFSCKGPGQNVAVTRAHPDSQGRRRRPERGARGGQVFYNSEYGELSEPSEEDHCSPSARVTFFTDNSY
Chain of Tyrosine-protein kinase Fyn (Homo sapiens) (P06241 2-537 limits assumed): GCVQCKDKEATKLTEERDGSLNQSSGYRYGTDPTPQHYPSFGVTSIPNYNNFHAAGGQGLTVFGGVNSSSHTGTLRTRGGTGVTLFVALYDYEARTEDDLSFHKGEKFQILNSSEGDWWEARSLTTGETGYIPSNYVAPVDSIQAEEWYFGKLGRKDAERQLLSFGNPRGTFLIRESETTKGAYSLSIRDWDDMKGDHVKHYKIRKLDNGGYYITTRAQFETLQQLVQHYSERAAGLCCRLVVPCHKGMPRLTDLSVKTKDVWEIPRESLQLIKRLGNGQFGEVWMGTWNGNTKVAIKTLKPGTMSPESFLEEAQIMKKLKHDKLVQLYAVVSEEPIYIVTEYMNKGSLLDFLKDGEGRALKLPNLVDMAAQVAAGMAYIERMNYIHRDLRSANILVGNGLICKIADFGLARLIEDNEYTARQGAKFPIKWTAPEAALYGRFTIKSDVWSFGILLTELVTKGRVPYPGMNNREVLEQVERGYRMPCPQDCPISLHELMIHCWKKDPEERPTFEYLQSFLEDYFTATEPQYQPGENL

`COc1cccc(-n2ncc3c(N/N=C/c4ccc(C)cc4)ncnc32)c1`: the inhibition amounted to 6.9% in assay [1]; 5.55% in assay [2]; 9.78% in assay [3]; 8.39% in assay [4]; 10.7% in [5]; 3.25% in assay [6]. In addition, the inhibition stood at 3.08% in assay [7]; 4.05% in assay [8]; 10.1% in assay [9]; 9.27% in assay [10]; 9.51% in [11]; 7.38% in assay [12]. Also, the inhibition worked out at 14.2% in [13]; 18.3% in assay [14]; 10.3% in [15]; 3.28% in assay [16]; 4.5% in assay [17]; 4.53% in assay [18]. The inhibition is 12.9% in [19] and 5.39% in [20].
As to `Cc1cc(Cl)cc2c1NC(=O)C2=NNc1ccc(S(N)(=O)=O)cc1`, the inhibition in assay [1] was 6.95%; in assay [2], 1.58%; in [3], 2.35%; in assay [4] it was 2.49%; in [5] it was 2.54%; in assay [6], 0.31%. Further, the inhibition in assay [7] came out at 1.33%; in assay [8], 1.91%; in assay [9], 1.96%; in assay [10], 3.08%; in assay [11], 10.9%; in [12], 6.15%. The inhibition in assay [13] is 2.07%; in assay [14], 4.88%; in [15], -4.47%; in [16], 1.38%; in [17], 1.06%; in [18], -2.64%. Further, the inhibition turned out to be 8.32% in assay [19] and 0.94% in assay [20].
